Data published in PubChem BioAssay AID1159580 (chemical genetic matrix, 2015).
Several values for one entry are separate records, joined by “and”; a condition that tells them apart may be missing. Equal values may be shown once. The campaign covered roughly 5,500 compounds. About 2,000 (36%) were called active. About 18% were inconclusive and are not listed. No stated cut-off is given here; in the data, active means normalized growth mostly below about 0.91 (no sharp cut-off); inconclusive means no clear call, values can overlap the other calls; inactive means mostly above about 0.92. This is one part of the list.

Test: chemical genetic growth profiling, strain panel (AID 1159580);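 further: tested at 20 µM; growth read once vehicle control cultures reached saturation at 30 °C; 1 = growth at the plate median or of vehicle wells; lower values mean less growth of the strain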
Conditions: growth OD

Measured: normalized growth

CN1C2CCC1CC(OC(c1ccccc1)c1ccccc1N)C2 (stereo unspecified)
inactive: S. cerevisiae deletion strains, locus YJR075W, strain HOC1, hits give low values 0.997 and 1.08 | S. cerevisiae deletion strains, locus YKL009W, strain mrt4, hits give low values 1.03 | S. cerevisiae deletion strains, locus YKL068W, hits give low values 1.01 | S. cerevisiae deletion strains, locus YKL085W, strain MDH1 (second series), hits give low values 1 | S. cerevisiae deletion strains, locus YKL085W, strain MDH1, hits give low values 1 | S. cerevisiae deletion strains, locus YKL160W, strain elf1, hits give low values 1 | S. cerevisiae deletion strains, locus YKL190W, strain CNB1, hits give low values 1 | S. cerevisiae deletion strains, locus YKR001C, strain vps1, hits give low values 1.02 | S. cerevisiae deletion strains, locus YKR026C, strain gcn3, hits give low values 0.99 | S. cerevisiae deletion strains, locus YKR091W, strain srl3, hits give low values 0.996 | S. cerevisiae deletion strains, locus YLL001W, strain dnm1, hits give low values 1.01 | S. cerevisiae deletion strains, locus YLL026W, hits give low values 0.982 | S. cerevisiae deletion strains, locus YLL041C, strain sdh2, hits give low values 1 | S. cerevisiae deletion strains, locus YLR027C, strain aat2, hits give low values 0.986 | S. cerevisiae deletion strains, locus YLR039C, strain RIC1, hits give low values 1.02 | S. cerevisiae deletion strains, locus YLR058C, strain SHM2, hits give low values 1 | S. cerevisiae deletion strains, locus YLR102C, strain apc9, hits give low values 1.01 | S. cerevisiae deletion strains, locus YLR113W, strain HOG1, hits give low values 1.05 | S. cerevisiae deletion strains, locus YLR221C, strain rsa3, hits give low values 0.998 | S. cerevisiae deletion strains, locus YLR258W, strain gsy2, hits give low values 1 | S. cerevisiae deletion strains, locus YLR262C, strain YPT6 (second series), hits give low values 1.03 | S. cerevisiae deletion strains, locus YLR262C, strain YPT6, hits give low values 1.02 | S. cerevisiae deletion strains, locus YLR268W, strain sec22, hits give low values 1.01 | S. cerevisiae deletion strains, locus YLR320W, strain mms22, hits give low values 0.994 | S. cerevisiae deletion strains, locus YLR330W, strain CHS5, hits give low values 1.01 | S. cerevisiae deletion strains, locus YLR342W, strain FKS1 (second series), hits give low values 1.02 | S. cerevisiae deletion strains, locus YLR342W, strain FKS1, hits give low values 0.994 | S. cerevisiae deletion strains, locus YLR357W, strain rsc2, hits give low values 0.979 | S. cerevisiae deletion strains, locus YLR370C, strain arc18, hits give low values 0.978 | S. cerevisiae deletion strains, locus YLR371W, strain rom2, hits give low values 1.01 | S. cerevisiae deletion strains, locus YLR384C, strain iki3, hits give low values 1 | S. cerevisiae deletion strains, locus YLR418C, strain cdc73, hits give low values 0.994 | S. cerevisiae deletion strains, locus YML016C, strain PPZ1, hits give low values 1 | S. cerevisiae deletion strains, locus YML032C, strain rad52, hits give low values 1.03 | S. cerevisiae deletion strains, locus YML120C, strain ndi1, hits give low values 0.988 | S. cerevisiae deletion strains, locus YML124C, strain tub3, hits give low values 1.02 | S. cerevisiae deletion strains, locus YMR058W, strain fet3, hits give low values 1 | S. cerevisiae deletion strains, locus YMR078C, strain ctf18, hits give low values 1.02 | S. cerevisiae deletion strains, locus YMR125W, strain sto1, hits give low values 0.992 | S. cerevisiae deletion strains, locus YMR129W, hits give low values 0.997 | S. cerevisiae deletion strains, locus YMR205C, strain PFK2, hits give low values 0.981 | S. cerevisiae deletion strains, locus YMR223W, strain ubp8, hits give low values 1.01 | S. cerevisiae deletion strains, locus YMR231W, strain pep5, hits give low values 0.999 | S. cerevisiae deletion strains, locus YMR263W, strain SAP30, hits give low values 0.999 and 1 | S. cerevisiae deletion strains, locus YMR307W, strain GAS1, hits give low values 1 | S. cerevisiae deletion strains, locus YNL067W, strain RPL9B, hits give low values 1.01 | S. cerevisiae deletion strains, locus YNL071W, strain lat1, hits give low values 1 | S. cerevisiae deletion strains, locus YNL128W, strain TEP1, hits give low values 0.993 | S. cerevisiae deletion strains, locus YNL153C, strain GIM3, hits give low values 1 | S. cerevisiae deletion strains, locus YNL175C, strain NOP13, hits give low values 1.01 | S. cerevisiae deletion strains, locus YNL183C, strain NPR1, hits give low values 0.92 | S. cerevisiae deletion strains, locus YNL197C, strain WHI3, hits give low values 1.02 | S. cerevisiae deletion strains, locus YNL209W, strain ssb2, hits give low values 1.01 | S. cerevisiae deletion strains, locus YNL224C, strain SQS1, hits give low values 1.03 | S. cerevisiae deletion strains, locus YNL233W, strain BNI4, hits give low values 1.01 | S. cerevisiae deletion strains, locus YNL248C, strain rpa49, hits give low values 0.995 | S. cerevisiae deletion strains, locus YNL250W, strain rad50, hits give low values 1.02 | S. cerevisiae deletion strains, locus YNL271C, strain bni1, hits give low values 1 | S. cerevisiae deletion strains, locus YNL298W, strain CLA4, hits give low values 1.01 | S. cerevisiae deletion strains, locus YNL307C, strain MCK1, hits give low values 1 | S. cerevisiae deletion strains, locus YNL322C, strain KRE1 (second series), hits give low values 1 | S. cerevisiae deletion strains, locus YNL322C, strain KRE1, hits give low values 0.996 | S. cerevisiae deletion strains, locus YNR049C, strain mso1, hits give low values 0.996 | S. cerevisiae deletion strains, locus YNR052C, strain pop2, hits give low values 1.01 | S. cerevisiae deletion strains, locus YOL006C, strain TOP1, hits give low values 0.986 | S. cerevisiae deletion strains, locus YOL012C, strain htz1 1.61 | S. cerevisiae deletion strains, locus YOL147C, strain pex11, hits give low values 1.02 | S. cerevisiae deletion strains, locus YOR001W, strain rrp6, hits give low values 1.01 | S. cerevisiae deletion strains, locus YOR061W, strain CKA2, hits give low values 1.01 | S. cerevisiae deletion strains, locus YOR069W, strain VPS5, hits give low values 1 | S. cerevisiae deletion strains, locus YOR070C, strain gyp1, hits give low values 1.01 | S. cerevisiae deletion strains, locus YOR080W, strain dia2, hits give low values 0.985 | S. cerevisiae deletion strains, locus YOR083W, strain WHI5 (second series), hits give low values 1.02 | S. cerevisiae deletion strains, locus YOR083W, strain WHI5, hits give low values 1 | S. cerevisiae deletion strains, locus YOR106W, strain vam3, hits give low values 1.01 | S. cerevisiae deletion strains, locus YOR136W, strain idh2, hits give low values 1.03 | S. cerevisiae deletion strains, locus YOR144C, strain elg1, hits give low values 1.01 | S. cerevisiae deletion strains, locus YOR184W, strain ser1, hits give low values 1.04 | S. cerevisiae deletion strains, locus YOR231W, strain MKK1, hits give low values 0.977 | S. cerevisiae deletion strains, locus YOR265W, strain rbl2, hits give low values 1.01 | S. cerevisiae deletion strains, locus YOR270C, strain vph1, hits give low values 1.03 | S. cerevisiae deletion strains, locus YOR290C, strain snf2, hits give low values 1.01 | S. cerevisiae deletion strains, locus YOR316C, strain cot1, hits give low values 1.02 | S. cerevisiae deletion strains, locus YPL051W, strain arl3, hits give low values 0.989 | S. cerevisiae deletion strains, locus YPL055C, strain LGE1, hits give low values 1.01 | S. cerevisiae deletion strains, locus YPL078C, strain atp4, hits give low values 1.01 | S. cerevisiae deletion strains, locus YPL106C, strain sse1, hits give low values 0.957 | S. cerevisiae deletion strains, locus YPL240C, strain hsp82, hits give low values 1.02 | S. cerevisiae deletion strains, locus YPL241C, strain CIN2, hits give low values 0.998 and 1 | S. cerevisiae deletion strains, locus YPL256C, strain CLN2, hits give low values 0.986 | S. cerevisiae deletion strains, locus YPR119W, strain clb2, hits give low values 0.999 | S. cerevisiae deletion strains, locus YPR141C, strain kar3, hits give low values 1.02 | S. cerevisiae deletion strains, locus YPR163C, strain tif3, hits give low values 1.03 | S. cerevisiae deletion strains, locus YPR167C, strain met16, hits give low values 1.02 | S. cerevisiae deletion strains, strain wtn01, hits give low values 1.02 | S. cerevisiae strains, strain wild type, hits give low values 0.984
